# Data reported in article PMC4336329 (PLoS ONE, 2015).
# Out of some 310,000 compounds screened, about 14,000 (4.5%) showed an effect of 50% or more. The effect is printed as a negative number. The entries come from a sample that favours strong results as a whole.
# Target: human ether-à-go-go-related gene (hERG) potassium channel (human, UniProt Q12809)
# Assay: primary screen, population patch clamp on CHO cells stably expressing hERG; higher = less effect of the substance
# 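Note: peak tail current of the secondary pulse compared with the same well before compound.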
# Sequence of human ether-à-go-go-related gene (hERG) potassium channel (Q12809 whole entry, looked up): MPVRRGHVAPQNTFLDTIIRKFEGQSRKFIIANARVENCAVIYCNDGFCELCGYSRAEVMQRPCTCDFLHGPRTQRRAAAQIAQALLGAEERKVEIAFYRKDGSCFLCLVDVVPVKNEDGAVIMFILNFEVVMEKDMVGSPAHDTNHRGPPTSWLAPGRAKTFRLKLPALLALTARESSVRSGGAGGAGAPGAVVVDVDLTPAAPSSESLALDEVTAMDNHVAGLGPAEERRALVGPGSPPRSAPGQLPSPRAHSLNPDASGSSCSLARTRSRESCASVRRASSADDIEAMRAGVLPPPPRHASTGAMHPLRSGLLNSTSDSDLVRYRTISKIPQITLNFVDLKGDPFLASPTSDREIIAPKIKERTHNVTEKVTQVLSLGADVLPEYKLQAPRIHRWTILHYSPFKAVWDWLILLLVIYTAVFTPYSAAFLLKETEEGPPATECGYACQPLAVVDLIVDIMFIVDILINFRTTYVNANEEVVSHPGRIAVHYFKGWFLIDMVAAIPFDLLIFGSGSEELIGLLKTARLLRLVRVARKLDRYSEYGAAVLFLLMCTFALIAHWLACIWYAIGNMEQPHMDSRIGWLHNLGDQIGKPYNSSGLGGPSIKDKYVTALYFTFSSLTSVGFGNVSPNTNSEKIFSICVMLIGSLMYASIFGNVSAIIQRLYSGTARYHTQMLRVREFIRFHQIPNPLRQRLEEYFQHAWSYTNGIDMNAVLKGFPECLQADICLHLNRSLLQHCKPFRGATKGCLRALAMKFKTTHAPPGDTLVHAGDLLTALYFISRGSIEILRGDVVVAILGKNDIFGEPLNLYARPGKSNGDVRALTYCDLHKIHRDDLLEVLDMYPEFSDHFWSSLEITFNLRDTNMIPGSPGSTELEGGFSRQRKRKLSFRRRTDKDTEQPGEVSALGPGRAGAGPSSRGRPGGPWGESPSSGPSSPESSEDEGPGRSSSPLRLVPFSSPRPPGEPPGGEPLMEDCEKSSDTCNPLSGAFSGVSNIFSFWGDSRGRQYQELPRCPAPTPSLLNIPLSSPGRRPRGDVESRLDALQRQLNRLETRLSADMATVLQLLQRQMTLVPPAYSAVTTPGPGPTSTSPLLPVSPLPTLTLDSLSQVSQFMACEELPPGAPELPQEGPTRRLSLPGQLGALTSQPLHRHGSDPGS
row,Compound,"hERG current change (%, negative = inhibition) at 10uM [%]"
1,CCO[C@@H]1OC(C(=O)NCc2ccccc2)=C[C@H](C(C)(C)C)[C@H]1CCCO,-10.5
2,CCOP(=O)(O)c1cccc(OCCOCCOc2cccc(P(=O)(O)OCC)c2)c1,4.45
3,Cc1ccc(C(C)C)c(OCC(=O)Nn2c(=O)[nH]c3ccccc3c2=O)c1,-12.6
4,Fc1ccc(OCc2nc(-c3cccs3)no2)cc1,-9.58
5,O=C(CCNS(=O)(=O)c1cccs1)N1CCN(c2cccc(Cl)c2)CC1,-10.3
6,CCN1C(=O)C(=C2C=C(C)N(Cc3ccco3)C(C)=C2)C(=O)N(CC)C1=S,-35
7,CCCOc1ccc(-c2c(C(=O)N/N=C(\C)c3ccco3)nnn2-c2nonc2N)cc1,22.5
8,CCCCN(CC(O)COc1cccc(C)c1)CC(O)COc1cccc(C)c1 (centres unmarked),-81.7
9,Cc1cc(=O)oc2cc(OC(C)C(=O)NC3CCN(Cc4ccccc4)CC3)ccc12 (centres unmarked),-79.2
10,Cc1cc(C(=O)CSc2cccc[n+]2[O-])c(C)n1-c1ccccc1,13.9
11,c1ccc(N2CCN(c3nnnn3-c3ccccc3)CC2)cc1,-11.2
12,COc1ccc(/C=N/n2c(=O)[nH]c3c([nH]c4ccc(F)cc43)c2=O)cc1CN1CCCCC1,-19.1
13,COc1ccc(-c2ccoc2)cc1[C@H]1[C@H]2C=CC[C@@H](C)[C@@H]2C(=O)N1Cc1ccccc1,1.85
14,Cc1ccc(C2=NN(CC(=O)NCCN(CC(C)C)CC(C)C)C(=O)CC2)cc1,-50.2
15,O=C(Nc1ccc(C(=O)N2CCCC2)cc1)c1ccc2c(c1)OCO2,-0.403
16,CCN(CC)S(=O)(=O)c1ccc2c3c(cccc13)C(=O)S2,-18.4
17,O=C(CN(Cc1ccc(Br)cc1)S(=O)(=O)c1ccccc1)NCc1cccnc1,-17.2
18,COc1ccc(NC2CCCN(C(=O)c3ccc(C(C)=O)s3)C2)cc1 (centres unmarked),16.1
19,Cc1cccc(-c2nsc(SCC(=O)c3ccc(Cl)cc3)n2)c1,23.3
20,COc1ccc(OC)c(S(=O)(=O)Nc2cc3c4c(c2)CCN4C(=O)CC3)c1,-2.69
21,CC1(C)C2CCC1(CS(=O)(=O)N1CCOCC1)C(=O)C2 (centres unmarked),-1.75
22,O=C(NC1CCCN(c2ccc(C(F)(F)F)cn2)C1)c1ccnc(Cl)c1 (centres unmarked),-55.5
23,CC(=O)Nc1ccc(OCCOc2ccc([N+](=O)[O-])cc2)cc1,0.991
